# The campaign covered roughly 310,000 compounds. About 14,000 (4.5%) showed an effect of 50% or more. Effects have a minus sign here. This is one part of a sample in which strong results are shown more often than they occur.
# Biological target: human ether-à-go-go-related gene (hERG) potassium channel (human, UniProt Q12809)
# Experiment: primary screen, population patch clamp on CHO cells stably expressing hERG; higher = less effect of the substance
# 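Note: peak tail current of the secondary pulse compared with the same well before compound.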
# Sequence of human ether-à-go-go-related gene (hERG) potassium channel (Q12809 whole entry, looked up): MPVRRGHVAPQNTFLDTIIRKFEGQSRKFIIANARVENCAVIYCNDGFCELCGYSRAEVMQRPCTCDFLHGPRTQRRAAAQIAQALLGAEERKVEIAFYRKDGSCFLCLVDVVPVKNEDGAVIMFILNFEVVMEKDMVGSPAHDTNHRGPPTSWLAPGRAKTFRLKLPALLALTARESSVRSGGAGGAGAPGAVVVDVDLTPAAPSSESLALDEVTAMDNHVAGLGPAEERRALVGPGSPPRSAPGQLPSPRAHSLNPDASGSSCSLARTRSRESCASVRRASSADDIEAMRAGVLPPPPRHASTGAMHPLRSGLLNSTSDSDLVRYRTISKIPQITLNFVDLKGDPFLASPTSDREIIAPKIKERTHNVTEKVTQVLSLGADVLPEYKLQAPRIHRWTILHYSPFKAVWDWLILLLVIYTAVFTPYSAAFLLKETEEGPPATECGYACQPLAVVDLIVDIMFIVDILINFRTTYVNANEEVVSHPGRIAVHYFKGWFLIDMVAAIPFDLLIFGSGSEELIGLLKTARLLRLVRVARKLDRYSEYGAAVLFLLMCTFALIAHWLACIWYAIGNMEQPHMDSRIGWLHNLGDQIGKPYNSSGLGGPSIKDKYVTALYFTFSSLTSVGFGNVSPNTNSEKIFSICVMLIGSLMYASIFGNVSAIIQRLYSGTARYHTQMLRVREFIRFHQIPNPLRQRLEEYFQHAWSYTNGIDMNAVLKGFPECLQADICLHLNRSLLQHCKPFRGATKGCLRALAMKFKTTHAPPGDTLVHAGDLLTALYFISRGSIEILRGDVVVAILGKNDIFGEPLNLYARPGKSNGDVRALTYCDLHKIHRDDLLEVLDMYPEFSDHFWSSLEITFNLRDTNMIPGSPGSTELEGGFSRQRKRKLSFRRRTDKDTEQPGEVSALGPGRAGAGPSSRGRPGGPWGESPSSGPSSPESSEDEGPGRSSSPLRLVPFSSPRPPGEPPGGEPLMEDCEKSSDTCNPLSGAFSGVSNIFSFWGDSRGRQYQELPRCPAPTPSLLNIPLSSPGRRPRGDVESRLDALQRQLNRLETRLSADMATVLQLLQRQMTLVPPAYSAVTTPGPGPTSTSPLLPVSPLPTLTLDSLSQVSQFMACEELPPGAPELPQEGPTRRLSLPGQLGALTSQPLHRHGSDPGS
row,SMILES,"hERG current change (%, negative = inhibition) at 10uM [%]"
1,O=C(Nc1c2c(nc3ccccc13)CCCC2)c1ccccc1F,-3
2,NS(=O)(=O)c1ccc2nc(NC(=O)c3ccncc3)sc2c1,13.9
3,C=CCN(c1ccccc1)S(=O)(=O)c1cccc(C(=O)NCC(c2cccs2)N2CCOCC2)c1 (stereo not shown),-18.7
4,CCOC(=O)CN1C(=O)SC(Nc2ccc(C)cc2)C1=O (stereo not shown),27.1
5,Cc1cccc2sc(N(CCCN(C)C)C(=O)CCS(=O)(=O)c3ccccc3)nc12,-35
6,N#Cc1sc2nc(-c3cccs3)cc(-c3ccc(Cl)cc3)c2c1N,-2.05
7,CC(C)(C)c1ccc(C(=O)Nc2ccc(Oc3cccnc3)nc2)cc1,-61.2
8,CC(C)CNC(=O)COC(=O)c1c2c(nc3ccccc13)CCC2,4.12
9,CCN(CC)CCN(C(=O)c1ccc(S(=O)(=O)N2CCCC2)cc1)c1nc2cc(C)cc(C)c2s1.Cl,-44.1
10,CC(=O)NC(Cc1ccc(F)cc1)C(=O)NC1CCN(c2nnnn2-c2ccccc2)CC1 (stereo not shown),-41
11,CN(C)CC1CCCCC1OC(=O)c1ccc(Cl)cc1Cl.Cl (stereo not shown),-56.5
12,O=C(C[n+]1ccccc1)N/N=C/c1ccccc1[N+](=O)[O-].[Cl-],40.2
13,Cn1nnnc1SCC(=O)c1c(N)n(C)c(=O)n(C)c1=O,18.3
14,O=C(COC(=O)Cc1cn2ccsc2n1)NCc1ccc2c(c1)OCO2,-15.2
15,COc1cccc(N2C(=O)CC(N3CCN(C(=O)c4ccco4)CC3)C2=O)c1 (stereo not shown),9.29
16,Cc1ccc(C)c(N2CCN(C(=O)c3ccc(CS(=O)Cc4cccc(Cl)c4)o3)CC2)c1 (stereo not shown),-6.6
17,CCOC(=O)C1CCCN(CCC(=O)Nc2ccc(C)cc2)C1.Cl (stereo not shown),-30.4
18,CCN1CCCC(OC(=O)Nc2ccccc2)C1 (stereo not shown),2.47
19,CCOC(=O)c1c(NCc2ccccc2)n[nH]c1C,5
20,Cc1ccc(S(=O)(=O)NCCC(c2ccccc2)c2ccco2)cc1 (stereo not shown),0.23
21,COc1ccc(Cn2c(C)c(C)c(C#N)c2NC(=O)Nc2ccc(F)cc2)cc1,-3.49
22,O=C(COc1ccc2ccc(=O)oc2c1)NC1CCCCC1,1.43

row,SMILES,"hERG current change (%, negative = inhibition) at 10uM [%]"
1,Cc1ccc(Cc2c(C)nc3nc(SCC(=O)NCCCN4CCCCC4)nn3c2C)cc1,-42.7
2,C=CCNC(=S)/N=C/c1c(O)[nH]c(=O)[nH]c1=O,-52.8
3,CC1(OC(=O)C2CCCC2)C(=O)C=C2C=C(c3ccsc3)N(Cc3ccc4c(c3)OCO4)C=C2C1=O (stereo not shown),-79.6
4,O=C(NN1C(=O)c2ccccc2NC1c1ccc([N+](=O)[O-])o1)c1ccc([N+](=O)[O-])cc1 (stereo not shown),-65.5
5,CCn1cc(C(=O)NCCCOC)c(=O)c2cc(S(=O)(=O)N3CCCC3)ccc21,-4.05
6,C=CCn1c(O)c(C=NC2CCN(Cc3ccccc3)CC2)c(=O)[nH]c1=O,-33.5
7,O=C(C[n+]1cccc(NC(=O)c2ccccc2)c1)c1ccc(NC(=O)c2ccccc2)cc1.[Br-],1.37
8,CCS(=O)(=O)Nc1cccc(C2=NN(S(C)(=O)=O)C(c3cccs3)C2)c1 (stereo not shown),-11.1
9,O=C(Nc1ccccc1Cc1ccccc1)c1ccc2c(c1)SC1=NS(=O)(=O)CCN12,-5.78
10,O=C(Nc1ccc(N2CCOCC2)nc1)c1ccc(C(F)(F)F)cc1,16.6
11,CC(NCc1ccc(OCc2ccc(Cl)cc2)cc1)C(O)c1ccccc1.Cl (stereo not shown),-62.5
12,COc1ccc(-n2c(O)c(/C=N/n3cnnc3)c3ccccc3c2=O)cc1,-1.22
13,CC(C)(C)OC(=O)N1CCC(c2c(C(=O)N3CCN(C4CCCCC4)CC3)cnn2-c2ccc(F)cc2)CC1,-55.5
14,COCc1ccc(C(=O)N2CCCC(N(C)Cc3ccccc3)C2)s1 (stereo not shown),-8.86
15,Cc1cccc(Cn2ccc(NC(=O)c3ccc4c(c3)OCO4)n2)c1,-34.3
16,CCc1nn(CC(=O)NCCCc2ccccc2)c(=O)c2cc3cc(F)ccc3n12,1.58
17,Cc1ccccc1N1CCN(C2CCCN(C(=O)CCc3c(C)noc3C)C2)CC1 (stereo not shown),-46.3
18,Nc1nc(SCC(=O)NCc2ccco2)[nH]c(=O)c1-c1ccccc1,22.3
19,O=C(CCN1C(=O)/C(=C/c2ccco2)SC1=S)Nc1ccc(C(=O)O)c(O)c1,25.1
20,O=C(O)C(=O)O.c1ccc(CCN(Cc2ccccc2)C2CCN(C3CCCC3)CC2)cc1,-77
21,CCC(=O)Nc1nc(CC(=O)Nc2ccccc2)cs1,18.2
